In PubChem BioAssay (Tox21):
Inconclusive results are not listed. Active and inactive are the calls of the source. Unless noted, calls follow the shape of the dose curve; as a rule, active = well fitted curve in the direction sought with a large enough effect in the repeat runs; inconclusive = weak or mixed curves; inactive = no such curve, though single readings can be large; an effect the other way counts as inactive or inconclusive.

Assays:
[1] = qHTS assay to identify small molecule agonists of the peroxisome proliferator-activated receptor delta (PPARd) signaling pathway - cell viability counter screen (AID 743211); also: nearly all actives have a fitted effect of over 55% in size; also: potency is read from the fitted curve at half-maximal effect
Procedure, shortened: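 PPARd-bla HEK293H cells (3000/well) were pre-incubated 5 h at 37 C, then exposed to compound for 17 h at 37 C. After 2 h with LiveBLAzer substrate, CellTiter-Glo was added to the same wells; luminescence read after 30 min at room temperature.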

[2] = qHTS assay to identify small molecule antagonists of the peroxisome proliferator-activated receptor delta (PPARd) signaling pathway - cell viability counter screen (AID 743213); also: nearly all actives have a fitted effect of over 50% in size; also: potency is read from the fitted curve at half-maximal effect
Procedure, shortened: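 Viability counter-screen, qHTS format: PPARd-bla HEK293H, L165041 300 nM final, 17 h compound exposure at 37 C, CellTiter-Glo luminescence after 30 min RT.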

[3] = biological target: Peroxisome proliferator-activated receptor delta (Homo sapiens) (UniProt Q03181); test: qHTS assay to identify small molecule antagonists of the peroxisome proliferator-activated receptor delta (PPARd) signaling pathway (AID 743215; active = well fitted inhibition curve with a large enough effect in the signal ratio in the repeat runs, not every such curve was filed as active; the % refers to the signal ratio;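 also: cells stimulated with agonist L165041 at 300 nM final during compound exposure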; also: potency is read from the fitted curve at half-maximal effect)
Procedure, shortened: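 PPARd-bla HEK293H cells (UAS-bla reporter) preincubated 5 h, then given compound plus 300 nM final L165041 agonist for 17 h at 37 C. Beta-lactamase activity read by LiveBLAzer B/G FRET substrate fluorescence after 2 h at room temperature.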

[4] = qHTS assay to identify small molecule agonists of the farnesoid-X-receptor (FXR) signaling pathway - cell viability counter screen (AID 743218); also: nearly all actives have a fitted effect of over 45% in size; also: potency is read from the fitted curve at half-maximal effect
Procedure, shortened: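 FXR-UAS-bla HEK 293T cells exposed to compounds for 16 h at 37C. Cytotoxicity read in the same wells by CellTiter-Glo luminescence after 30 min at room temperature, following the beta-lactamase FRET read.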

[5] = biological target: Vitamin D3 receptor (Homo sapiens) (UniProt P11473); test: qHTS assay to identify small molecule agonists of the vitamin D receptor (VDR) signaling pathway (AID 743222; calls by dose curve)
Procedure, shortened: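 VDR-bla cells plated 4 h at 37 C, then exposed to compounds for 16 h at 37 C. Beta-lactamase reporter activity measured by fluorescence after 2 h room-temperature loading with LiveBLAzer B/G FRET substrate.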

[6] = biological target: Vitamin D3 receptor (Homo sapiens) (UniProt P11473); test: qHTS assay to identify small molecule antagonists of the vitamin D receptor (VDR) signaling pathway (AID 743223; active = well fitted inhibition curve with a large enough effect in the signal ratio in the repeat runs, not every such curve was filed as active; the % refers to the signal ratio)
Procedure, shortened: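 VDR-bla cells were treated with compound plus 3 nM final 1alpha,25-dihydroxyvitamin D3 for 16 h at 37C. Beta-lactamase reporter read by B/G FRET substrate fluorescence after 2 h at room temperature. qHTS format.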

[7] = biological target: Peroxisome proliferator-activated receptor delta (Homo sapiens) (UniProt Q03181); test: qHTS assay to identify small molecule agonists of the peroxisome proliferator-activated receptor delta (PPARd) signaling pathway (AID 743212; calls by dose curve; also: potency is read from the fitted curve at half-maximal effect)
Procedure, shortened: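 GeneBLAzer PPARd UAS-bla HEK293H cells (beta-lactamase reporter under UAS control), plated and rested 5 h at 37 C, then exposed to compounds in DMSO at 37 C; LiveBLAzer B/G FRET substrate added, 2 h room temperature, fluorescence read.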

[8] = qHTS assay to identify small molecule antagonists of the farnesoid-X-receptor (FXR) signaling pathway - cell viability counter screen (AID 743221; active = well fitted cell-killing curve with a large enough effect in the repeat runs, not every such curve was filed as active; also: nearly all actives have a fitted effect of over 50% in size; also: potency is read from the fitted curve at half-maximal effect)
Procedure, shortened: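 GeneBLAzer FXR-UAS-bla HEK 293T cells, compound plus chenodeoxycholic acid (50 uM final), 16 h at 37 C. CellTiter-Glo added to the same wells after the beta-lactamase read; luminescence read after 30 min at room temperature as viability.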

[9] = biological target: Bile acid receptor (Homo sapiens) (UniProt Q96RI1); test: qHTS assay to identify small molecule agonists of the farnesoid-X-receptor (FXR) signaling pathway (AID 743220; active = well fitted activation curve with a large enough effect in the signal ratio in the repeat runs, not every such curve was filed as active; the % refers to the signal ratio)
Procedure, shortened: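 Beta-lactamase reporter under UAS control in GeneBLAzer FXR HEK 293T cells (5000/well) measured with LiveBLAzer FRET substrate after 2 h at room temperature. Compound exposure lasted 16 h at 37C.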

[10] = biological target: Bile acid receptor (Homo sapiens) (UniProt Q96RI1); test: qHTS assay to identify small molecule antagonists of the farnesoid-X-receptor (FXR) signaling pathway (AID 743217; active = well fitted inhibition curve with a large enough effect in the signal ratio in the repeat runs, not every such curve was filed as active; the % refers to the signal ratio; also: potency is read from the fitted curve at half-maximal effect)
Procedure, shortened: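 FXR-UAS-bla HEK 293T cells (beta-lactamase reporter) given compound plus chenodeoxycholic acid (50 uM final), 16 h at 37C. LiveBLAzer B/G FRET substrate added for 2 h at room temperature; fluorescence read.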

Measured: Potency

Peroxisome proliferator-activated receptor delta (Homo sapiens), sequence (Q03181 whole entry, looked up): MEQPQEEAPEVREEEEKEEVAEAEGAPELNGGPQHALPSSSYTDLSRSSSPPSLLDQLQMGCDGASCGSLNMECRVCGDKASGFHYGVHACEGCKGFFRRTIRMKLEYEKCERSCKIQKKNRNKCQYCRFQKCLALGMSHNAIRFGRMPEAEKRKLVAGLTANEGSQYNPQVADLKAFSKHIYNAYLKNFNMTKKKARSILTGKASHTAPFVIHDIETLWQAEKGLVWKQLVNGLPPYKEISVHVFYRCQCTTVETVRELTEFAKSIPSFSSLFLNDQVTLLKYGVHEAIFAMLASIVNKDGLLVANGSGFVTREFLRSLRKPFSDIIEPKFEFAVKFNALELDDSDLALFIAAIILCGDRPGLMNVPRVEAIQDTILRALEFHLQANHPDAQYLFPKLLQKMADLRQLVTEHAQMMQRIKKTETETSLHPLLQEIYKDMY
Bile acid receptor (Homo sapiens), sequence (Q96RI1 whole entry, looked up): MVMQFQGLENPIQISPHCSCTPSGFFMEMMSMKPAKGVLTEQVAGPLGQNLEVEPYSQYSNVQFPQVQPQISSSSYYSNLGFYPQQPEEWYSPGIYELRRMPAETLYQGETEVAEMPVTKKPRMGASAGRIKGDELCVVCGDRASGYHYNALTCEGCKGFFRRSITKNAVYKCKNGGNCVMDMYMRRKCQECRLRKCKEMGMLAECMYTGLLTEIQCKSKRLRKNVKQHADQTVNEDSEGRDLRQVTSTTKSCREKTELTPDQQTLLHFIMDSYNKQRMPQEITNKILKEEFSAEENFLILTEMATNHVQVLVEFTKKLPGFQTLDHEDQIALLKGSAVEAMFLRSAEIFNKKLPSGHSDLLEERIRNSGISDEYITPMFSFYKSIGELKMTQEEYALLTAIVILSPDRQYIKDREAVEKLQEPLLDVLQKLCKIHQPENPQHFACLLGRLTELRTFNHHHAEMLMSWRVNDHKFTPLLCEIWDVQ
Vitamin D3 receptor (Homo sapiens), sequence (P11473 whole entry, looked up): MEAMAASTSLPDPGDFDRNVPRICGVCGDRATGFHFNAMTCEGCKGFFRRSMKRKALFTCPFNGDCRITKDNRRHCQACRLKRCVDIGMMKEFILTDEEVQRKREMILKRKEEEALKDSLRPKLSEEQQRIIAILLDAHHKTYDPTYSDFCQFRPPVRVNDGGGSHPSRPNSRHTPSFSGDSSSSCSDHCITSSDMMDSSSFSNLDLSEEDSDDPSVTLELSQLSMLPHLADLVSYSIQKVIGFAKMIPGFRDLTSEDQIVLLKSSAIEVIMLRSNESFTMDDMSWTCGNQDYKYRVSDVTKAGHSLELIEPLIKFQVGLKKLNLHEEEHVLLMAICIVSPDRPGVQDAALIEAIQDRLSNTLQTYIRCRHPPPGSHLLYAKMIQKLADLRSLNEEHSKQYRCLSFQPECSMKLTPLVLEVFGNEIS

Cc1cc2c(OCC(CNC(C)(C)C)OC(=O)c3ccccc3)cccc2[nH]1 (stereo not drawn)
inactive: [1] | [2] | [3] | [4] | [5] | [6]

C=C(C)C(=O)OCCCCCCCCCCCCC
inactive: [1] | [7] | [3] | [4]

O=[N+]([O-])c1ccc(Nc2ccc(Nc3ccccc3)c(S(=O)(=O)O)c2)c([N+](=O)[O-])c1
inactive: [1] | [7] | [4] | [8] | [5]

Oc1cc2c(cc1O)[C@H]1c3ccc(O)c(O)c3OC[C@@]1(O)C2
inactive: [1] | [7] | [2] | [8]

CCOc1ccccc1O[C@H](c1ccccc1)[C@H]1CNCCO1
inactive: [1] | [7] | [3] | [4] | [9]

C/C=C\C/C=C/CCCCCCCCOC(C)=O
inactive: [1] | [7] | [2] | [9] | [8]

O=C(O)c1ccc(OCCCOc2ccc(C(=O)O)cc2)cc1
inactive: [1] | [7] | [3] | [10] | [4] | [9] | [8] | [5] | [6]

CCCCOc1ccc(OCCCN2CCOCC2)cc1
inactive: [1] | [2] | [10] | [9] | [8] | [5]

O=C(O)CCc1nc(-c2ccccc2)c(-c2ccccc2)o1
inactive: [1] | [2] | [3] | [5]

C[C@@H]1CN(CCCn2c3ccccc3c3ccccc32)C[C@H](C)N1
active: [1] 10.6 µM | [2] 9.44 µM | [3] 29.8 µM | [4] 15 µM | [8] 29.8 µM

CCCCCCCCCCCCCCN(CCO)CCO
inactive: [5]
active: [1] 43.6 µM | [2] 49 µM | [10] 49 µM | [4] 43.6 µM

COc1cc(C(=O)NCCCCCC(=O)O)cc(OC)c1OC
inactive: [1] | [7] | [2] | [8] | [6]

CC1CC(OC(=O)C(O)c2ccccc2)CC(C)(C)N1C (stereo not drawn)
inactive: [1] | [7] | [3] | [4] | [8]

C[C@H]1C[C@H](O)c2ccsc2S1(=O)=O
inactive: [1] | [7] | [3] | [4]

C=C1CCC2CC1C2(C)C (stereo not drawn)
inactive: [1] | [7] | [4] | [8] | [5] | [6]

CCC=CC#N
inactive: [1] | [7] | [2] | [8]

CCCCCC[C@@H](O)C/C=C\CCCCCCCC(=O)OCC(O)CO (stereo partly drawn)
inactive: [1] | [2] | [8] | [5]
active: [7] 49 µM

CC(C)Nc1cccnc1N1CCN(C(=O)c2cc3cc(NS(C)(=O)=O)ccc3[nH]2)CC1
inactive: [1] | [2] | [10] | [8] | [5] | [6]

N#CCc1ccc(Cl)cc1Cl
inactive: [1] | [7] | [2] | [8] | [5]

CCOc1ccc(Cc2nccc3cc(OCC)c(OCC)cc23)cc1OCC
inactive: [1] | [7] | [2] | [8] | [5]

CS(=O)(=O)c1ccc(-c2cn3ccccc3n2)cc1
active: [1] 29.8 µM
inactive: [7] | [3] | [4] | [8] | [6]

CCCCCC#CC(=O)OC
inactive: [1] | [2] | [3] | [4] | [8] | [5]

CCC1NC(=O)c2cc(S(N)(=O)=O)c(Cl)cc2N1 (stereo not drawn)
inactive: [1] | [7] | [2] | [4] | [5] | [6]

OCCN1CCN(CCCN2c3ccccc3Sc3ccc(Cl)cc32)CC1
active: [1] 29.8 µM | [4] 26.6 µM | [8] 26.6 µM
inactive: [7] | [9]

O=c1cc(-c2ccccc2)oc2ccc3ccccc3c12
active: [1] 17.4 µM | [2] 13.8 µM | [4] 8.71 µM | [8] 19.5 µM
inactive: [3] | [5]

C/C=C/C=C/C=O
inactive: [1] | [7] | [4] | [5]

O=C(OCC(O)CO)c1ccccc1Nc1ccnc2cc(Cl)ccc12 (stereo not drawn)
active: [1] 33.5 µM | [2] 26.6 µM

CCOC(C)=O
inactive: [1] | [7] | [3] | [4] | [8] | [5] | [6]

CC(=O)OCC(=O)NCCCOc1cccc(CN2CCCCC2)c1
inactive: [1] | [7] | [10] | [4] | [9] | [8] | [5] | [6]

CC(=O)[C@H]1[C@H](C#N)C[C@H]2[C@@H]3CC=C4C[C@@H](O)CC[C@]4(C)[C@H]3CC[C@@]21C
inactive: [1] | [7] | [3] | [10] | [4] | [8]

Nc1ncnc2c1ncn2[C@H]1CC[C@@H](CO)O1
inactive: [1] | [7] | [3] | [10] | [4] | [9] | [5] | [6]

CCC1(CO)COCOC1
inactive: [1] | [7] | [3] | [4] | [8] | [5]

C[C@@H](CN(C)C)CN1c2ccccc2Sc2ccccc21
inactive: [3] | [9] | [5]
active: [1] 23.7 µM | [2] 26.6 µM

O=C(/C=C/c1ccccc1)OCCc1ccccc1
inactive: [1] | [2]

Cc1ccc(Cl)c(Nc2ccccc2C(=O)O)c1Cl
inactive: [1] | [2] | [10] | [4] | [9] | [8]

CC(CN(C)C)C(C)(O)Cc1ccc(Cl)cc1 (stereo not drawn)
inactive: [1] | [7] | [3] | [8] | [5] | [6]

C1C[C@@H]2[C@H]3CC[C@H](C3)[C@@H]2C1
inactive: [1] | [2] | [3] | [4] | [5] | [6]

Cc1cccc(O)c1N
inactive: [1] | [2] | [10] | [4] | [9] | [8]

C[C@H]1c2cccc(O)c2C(O)=C2C(=O)[C@]3(O)C(O)=C(C(N)=O)C(=O)[C@@H](N(C)C)[C@@H]3[C@@H](O)[C@@H]21
inactive: [1] | [2] | [4] | [8]
